We go through 46 compounds from PubChem BioAssay AID1986 (Sanford-Burnham Center for Chemical Genomics, 2009).

By inhibition is commonly meant the drop in the measured response relative to a control, in per cent.

Values joined by “and” are separate entries in the source; they are usually repeats but may differ in a detail not shown here. Equal entries are not always repeated. Out of some 290,000 compounds screened, about 890 (0.31%) were called active. Rule as the data show it: active = inhibition mostly above about 52% (no sharp cut-off); inactive = mostly below about 76%. Shown is part of a subset that was picked to be rich in actives.

A short description of the assay: cell-free HIV fusion peptide-binding blockers – biochemical, uHTS, fluorescence dequenching, primary screen (AID 1986). The conditions noted are these: 30 min, stronger effect = higher value.
Setting [1] is: measured here: repeat confirmation average inhibition, at 18.6 µM.

With `CC(C)c1ccc(S(=O)(=O)/N=C2\C=C(NS(=O)(=O)c3ccccc3)C(=O)c3ccccc32)cc1`, the inhibition (at 20 µM) is 74.7% (active).
For the compound `O=C(c1cscn1)N1CCCC(N2CCN(c3ccc(F)cc3)CC2)C1` (stereo not drawn), the inhibition (at 20 µM) was -1.2% (inactive).
The same measure, in the same setting: next, `O=C(CNC(=O)c1ccco1)OCC(=O)c1ccc([N+](=O)[O-])cc1`: -0.7% (inactive); `COc1ccc2[nH]cc(/C=C/c3cc[n+](C)cc3)c2c1`: 18.3% (inactive).
Same read-out and setting: next, `O=C(CN1C(=O)NC2(CCCCCCC2)C1=O)N1CCN(C(=O)c2ccco2)CC1`: 1.6% (inactive); `Cc1ccc2c(c1)c(N=O)c(O)n2Cc1ccc(Cl)cc1`: -0.1% (inactive).
On the same count and under the same terms, next, `COc1cc(N2CCCC2)c(OC)cc1/C=C1/NC(=S)NC1=O`: 121% (active).
In the case of `CCC1=NN2C(=N)/C(=C\c3cccn3-c3ccc(Cl)cc3)C(=O)N=C2S1`, under “at 20 µM”, the inhibition was 30.5% (inactive).
`CN1CC=C2C(C#N)=C(N)C(C#N)(C#N)C(CCc3ccccc3)C2C1` (stereo not drawn): the inhibition is 64.6% (inactive) (at 20 µM) and 14.6% under setting [1].
Consider `Oc1[nH]c2ccc(Br)cc2c1N=Nc1ccc(F)cc1`, for which the inhibition (at 20 µM) was 164% (inactive).
Still for that read-out and setting: next, `CC(=O)N(C(C)=O)N1C(=O)c2cccc3c(N4CCOCC4)ccc(c23)C1=O`: 100% (active).
On the same count and under the same terms, next, `C=CCNC(=O)N[C@@H](Cc1ccccc1)C(=O)OC`: -0.9% (inactive); `Cc1nonc1OCCNC(=O)C12CC3CC(CC(C3)C1)C2`: 0.6% (inactive); `O=C1N/C(=C/c2cccs2)C(=O)N1Cc1ccccc1F`: -0.7% (inactive).
The same measure, in the same setting: next, `COc1ccc(CC(=O)N/N=C/c2ccc(-c3cccc(C(=O)O)c3)o2)cc1OC`: 28.8% (inactive); `Cc1cc(C(F)F)n2ncc(C(=O)NC3CCCCCC3)c2n1`: 3.7% (inactive).
In the case of `Cc1cc(C(=O)Nc2cccnc2)cs1`, the inhibition (at 20 µM) is 0.7% (inactive).
Turning to `O=c1cc(O)c2sc(Nc3ccc(F)cc3)nc2[nH]1`, the inhibition (at 20 µM) was 23.5% (inactive).
The same measure, in the same setting: the same measure for `COc1cc(CO)cc(Br)c1OCC(=O)O`: 0% (inactive).
The same measure, in the same setting: the same measure for `O=C(Nc1ccccc1)c1ccc(NCC2CCCO2)c(S(=O)(=O)N2CCOCC2)c1` (stereo not drawn): -0.2% (inactive); for `CCCCc1ccc(S(=O)(=O)N2CCN(C(=O)c3ccco3)CC2)cc1`: 2% (inactive); for `CC(C)=Cc1oc2ccc([N+](=O)[O-])cc2c1N1CCOCC1`: 0.3% (inactive).
The same measure, in the same setting: next, `COc1ccc(CCNC(=O)Cc2cc(OC)c(OC)cc2Br)cc1OC`: 1.9% (inactive).
`NC(=O)c1c(Nc2nc3c(F)cccc3s2)sc2c1CCCC2`: under “at 20 µM”, the inhibition was 59.5% (active).
On the same count and under the same terms, next, `Cc1ccc(C(=O)/C=C/c2ccc(-c3ccccc3[N+](=O)[O-])o2)cc1`: 35.4% (inactive); `CC(=O)Nc1cccc(CNCc2cccc(NC(C)=O)c2)c1`: -0.7% (inactive); `COc1ccc2c(c1)CC/C(=C/c1ccco1)C2=O`: 44.1% (inactive).
With `O=C(N/N=C/c1cccc([N+](=O)[O-])c1O)C(O)(c1ccccc1)c1ccccc1`, where the note is “at 20 µM”, the inhibition was 11% (inactive).
For `COc1ccc(-n2c(C)cc(/C=C3\SC(=S)N(Cc4ccco4)C3=O)c2C)cc1`, under “at 20 µM”, the inhibition is 38.3% (inactive).
For the compound `O=C(Nc1ccccc1C(=O)O)c1cccc(N2C(=O)c3ccccc3C2=O)c1`, the inhibition (at 20 µM) is 2.5% (inactive).
On the same count and under the same terms, next, `O=S(=O)(c1ccc(C2CCCCC2)cc1)N1CCCC1`: -0.2% (inactive).
With `NC1=Nc2cccc3cccc1c23`, where the note is “at 20 µM”, the inhibition is 5.1% (inactive).
The same measure, in the same setting: the same measure for `COc1cc(OC)c(-c2c3cc(O)c(=O)cc-3oc3cc(O)c(O)cc23)cc1OC`: 82.9% (active).
Still for that read-out and setting: next, `CCOC(=O)N1CCN(c2cc(NCCC(=O)O)c3c4c(onc24)-c2ccccc2C3=O)CC1`: 18% (inactive); `O=C(O)CCCCC1SCC2NC(=O)NC21` (stereo not drawn): 0.9% (inactive) and -0.7% (inactive).
The same measure, in the same setting: next, `COc1cnc(N(C)C)nc1Sc1cccc(Cl)c1`: 1.2% (inactive); `Oc1[nH]c2ccccc2c1N=Nc1ccccc1`: 146% (inactive); `Cc1ccc(NC(=O)CSCc2cc(=O)n3cc(C)sc3n2)c(C)c1`: 0% (inactive).
Turning to `COc1cccc(CC(=O)NC2CCCN(Cc3ccc(Cl)cc3)C2)c1` (stereo not drawn), the inhibition (at 20 µM) is -1% (inactive).
Same read-out and setting: the same measure for `CCCCc1ccc(-c2csc(/C(C#N)=C\c3ccco3)n2)cc1`: 58.3% (active).
In the case of `Nc1c(C(=O)N/N=C/c2cccnc2)oc2nc(-c3ccco3)cc(-c3ccco3)c12`, the inhibition was 99.1% (inactive) (at 20 µM) and 9.2% under setting [1].
Turning to `CC1=C(C(=O)OCC2CCCO2)C(c2coc3ccc(Cl)cc3c2=O)C2=C(CCCC2=O)N1` (stereo not drawn), the inhibition (at 20 µM) is -0.8% (inactive).
Same read-out and setting: the same measure for `Cc1cc(NC(=O)COC(=O)CCS(=O)(=O)c2ccc(Cl)cc2)no1`: 1.1% (inactive).
Same read-out and setting: next, `CC(C)Cn1c(N)c(C(=O)COC(=O)c2ccncc2)c(=O)n(C)c1=O`: 0.1% (inactive); `CSC1=NSC2=NC(=O)/C(=C/c3coc4ccc(O)cc4c3=O)C(=N)N12`: 57.5% (active).
Consider `Cc1cc(N2CCCC2)ccc1/C=C1\NC(=S)N(C)C1=O`, for which the inhibition (at 20 µM) is 94.7% (active).
